# Experimental data: PubChem BioAssay (EPA / NIEHS)
# Results filed as inconclusive are left out. Calls of active or inactive are those of the source. How the source made its calls, unless noted: active means hit-call score of the fitted dose curve at least 0.9, where 1 is the maximum; inactive means score below 0.9.
# Columns and labels:
# [1] = target: Nuclear respiratory factor 1 (Homo sapiens) (UniProt Q16656); experiment: ATG_NRF1_CIS: Attagene CIS-FACTORIAL HepG2 Assay for human Nuclear Respiratory Factor 1 (NRF1) Orphan Gene (AID 2282987); conditions: HepG2 NRF1 cis-element reporter, Attagene multiplex; actives raise or lower the signal
# Nuclear respiratory factor 1 (Homo sapiens), sequence (Q16656 whole entry, looked up): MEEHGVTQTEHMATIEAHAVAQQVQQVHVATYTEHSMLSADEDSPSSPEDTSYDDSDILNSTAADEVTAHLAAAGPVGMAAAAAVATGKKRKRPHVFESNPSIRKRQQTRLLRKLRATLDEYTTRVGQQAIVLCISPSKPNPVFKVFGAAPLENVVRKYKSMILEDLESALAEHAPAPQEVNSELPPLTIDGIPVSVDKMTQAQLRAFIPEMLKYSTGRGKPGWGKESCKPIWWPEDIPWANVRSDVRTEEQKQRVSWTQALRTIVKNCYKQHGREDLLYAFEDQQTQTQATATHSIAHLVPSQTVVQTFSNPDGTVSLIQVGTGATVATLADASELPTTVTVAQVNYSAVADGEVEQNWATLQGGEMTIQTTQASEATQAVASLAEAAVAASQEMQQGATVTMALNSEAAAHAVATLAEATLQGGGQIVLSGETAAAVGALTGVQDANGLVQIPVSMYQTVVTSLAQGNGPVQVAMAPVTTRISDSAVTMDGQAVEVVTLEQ
# In short: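 Human hepatoma HepG2 cells carrying transfected promoter-regulated reporter units were incubated with test chemicals for 24 h. Reporter transcripts were measured by RT-PCR plus capillary electrophoresis, and endpoints derived by bidirectional fitting with DMSO as baseline.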
# [2] = ATG_NFI_CIS: Attagene CIS-FACTORIAL HepG2 Assay for human Nuclear Factor I (NFI) (AID 2282989); conditions: HepG2 cis-regulatory reporter, NFI response element transcription; actives raise or lower the signal
# In short: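 Cells: human liver HepG2, transiently transfected with promoter-regulated reporter transcription units. Exposure 24 h. Detection: fluorescent RT-PCR products separated by capillary electrophoresis, normalised to DMSO negative control.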
# [3] = target: Myc proto-oncogene protein (Homo sapiens) (UniProt P01106); experiment: ATG_Myc_CIS: Attagene CIS-FACTORIAL HepG2 Assay for human Myelocytomatosis (Myc) Proto-Oncogene Transcription Factor (AID 2282990); conditions: HepG2, Attagene cis-reporter transcription factor activity; actives raise or lower the signal
# Myc proto-oncogene protein (Homo sapiens), sequence (P01106 whole entry, looked up, the tested form may be a part): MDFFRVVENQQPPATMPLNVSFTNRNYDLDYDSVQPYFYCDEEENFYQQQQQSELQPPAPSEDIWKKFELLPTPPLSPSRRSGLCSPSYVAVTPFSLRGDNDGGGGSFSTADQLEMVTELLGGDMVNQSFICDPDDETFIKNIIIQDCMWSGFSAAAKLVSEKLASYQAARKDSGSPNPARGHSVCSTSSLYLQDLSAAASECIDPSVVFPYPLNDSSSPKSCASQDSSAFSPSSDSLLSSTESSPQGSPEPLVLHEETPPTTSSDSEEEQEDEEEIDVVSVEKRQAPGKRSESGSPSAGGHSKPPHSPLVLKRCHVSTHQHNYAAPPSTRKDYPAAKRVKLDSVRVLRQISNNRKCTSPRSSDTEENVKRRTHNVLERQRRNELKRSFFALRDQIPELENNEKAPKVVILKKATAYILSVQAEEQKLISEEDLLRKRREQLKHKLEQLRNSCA
# In short: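 After 24 h chemical treatment of HepG2 cells carrying multiplexed cis-regulated reporter constructs, reporter transcripts quantified by RT-PCR and capillary electrophoresis of fluorescent fragments. Gain or loss fitted against DMSO baseline.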
# [4] = ATG_NF_kB_CIS: Attagene CIS-FACTORIAL HepG2 Assay for human Nuclear Factor Kappa B (NF-kB) (AID 2282991); conditions: HepG2 Attagene cis-factorial NF-kB reporter mRNA; actives raise or lower the signal
# In short: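 Multiplexed cis-reporter assay in transiently transfected HepG2. 24 h treatment; RNA isolated, RT-PCR, labelled fragments resolved by CE. DMSO baseline.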
# [5] = ATG_NRF2_ARE_CIS: Attagene CIS-FACTORIAL HepG2 Assay for human Nuclear Factor Erythroid 2 Related Factor 2 (NFR2) response to Antioxidant Response Elements (ARE) (AID 2282992); conditions: HepG2 Attagene ARE/NRF2 reporter, transcription factor activity; actives raise or lower the signal;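 on AC50: reporter mRNA level measured by RT-PCR and capillary electrophoresis fluorescence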
# In short: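 Transient MRTU transfection of HepG2; 24 h compound exposure; TriZol RNA, RT with oligo(dT), PCR, 6-FAM primer extension, HpaI cut, CE. Bidirectional fit vs DMSO.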
# [6] = ATG_Oct_MLP_CIS: Attagene CIS-FACTORIAL HepG2 Assay for human Octamer-Binding Transcription Factor (Oct) (AID 2282993); conditions: HepG2 Attagene cis-factorial Oct reporter, mRNA; actives raise or lower the signal
# In short: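 HepG2, transient MRTU transfection, cis promoter elements; 24 h dosing; RT-PCR/CE fluorescence read-out of reporter mRNA; fit both directions vs DMSO.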
# [7] = target: Cellular tumor antigen p53 (Homo sapiens) (UniProt P04637); experiment: ATG_p53_CIS: Attagene CIS-FACTORIAL HepG2 Assay for human p53 Transcription Factor (AID 2282994); conditions: HepG2 p53 cis-element reporter, Attagene mRNA; actives raise or lower the signal
# Cellular tumor antigen p53 (Homo sapiens), sequence (P04637 whole entry, looked up): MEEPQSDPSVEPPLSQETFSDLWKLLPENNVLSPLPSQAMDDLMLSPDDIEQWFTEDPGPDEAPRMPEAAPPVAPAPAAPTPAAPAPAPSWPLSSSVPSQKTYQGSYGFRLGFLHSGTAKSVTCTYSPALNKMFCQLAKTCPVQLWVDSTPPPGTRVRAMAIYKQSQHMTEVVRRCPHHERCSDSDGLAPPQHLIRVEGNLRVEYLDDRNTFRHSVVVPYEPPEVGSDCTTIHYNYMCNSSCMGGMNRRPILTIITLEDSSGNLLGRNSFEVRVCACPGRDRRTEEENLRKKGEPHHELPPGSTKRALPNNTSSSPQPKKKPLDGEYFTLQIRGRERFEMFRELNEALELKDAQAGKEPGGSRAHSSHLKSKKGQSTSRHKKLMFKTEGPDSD
# In short: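 HepG2, transient MRTU transfection (cis promoter elements, endogenous TFs); 24 h dosing; RNA isolation, RT-PCR, 6-FAM primer extension, HpaI digest, CE fluorescence; bidirectional fit vs DMSO.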
# [8] = target: human Peroxisome Proliferator-activated Receptor alpha (PPARa), PPARA (gene 5465) (UniProt Q07869); experiment: ATG_PPARa_TRANS: Attagene TRANS-FACTORIAL HepG2 Assay for human Peroxisome Proliferator-activated Receptor alpha (PPARa) (AID 2283001; active means hit-call score of the fitted dose curve at least 0.9, where 1 is the maximum;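 on AC50: potency for gain of reporter signal over DMSO so agonist or activator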)
# human Peroxisome Proliferator-activated Receptor alpha (PPARa), PPARA (gene 5465), sequence (Q07869 whole entry, looked up, the tested form may be a part): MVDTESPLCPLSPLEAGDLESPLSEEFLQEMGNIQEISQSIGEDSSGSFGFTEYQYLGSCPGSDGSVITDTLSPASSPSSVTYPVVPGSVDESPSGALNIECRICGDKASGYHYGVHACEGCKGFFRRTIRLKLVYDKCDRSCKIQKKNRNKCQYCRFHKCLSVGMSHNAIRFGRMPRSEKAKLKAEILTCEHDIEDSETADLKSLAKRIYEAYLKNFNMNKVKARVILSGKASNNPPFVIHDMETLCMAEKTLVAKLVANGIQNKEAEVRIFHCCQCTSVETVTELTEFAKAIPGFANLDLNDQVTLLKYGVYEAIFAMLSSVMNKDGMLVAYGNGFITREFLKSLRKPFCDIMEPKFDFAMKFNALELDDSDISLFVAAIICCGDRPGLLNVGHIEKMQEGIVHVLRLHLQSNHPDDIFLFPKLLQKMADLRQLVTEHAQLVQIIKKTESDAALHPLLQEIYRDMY
# In short: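 Reporter transcripts from GAL4-UAS units in transfected HepG2 were quantified 24 h after dosing. Detection used reverse transcription, PCR, fluorescent primer extension and capillary electrophoresis, with DMSO as baseline.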
# [9] = target: human Peroxisome Proliferator-activated Receptor delta (PPARd), PPARD (gene 5467) (UniProt Q03181); experiment: ATG_PPARd_TRANS: Attagene TRANS-FACTORIAL HepG2 Assay for human Peroxisome Proliferator-activated Receptor delta (PPARd) (AID 2283002; active means hit-call score of the fitted dose curve at least 0.9, where 1 is the maximum)
# human Peroxisome Proliferator-activated Receptor delta (PPARd), PPARD (gene 5467), sequence (Q03181 whole entry, looked up, the tested form may be a part): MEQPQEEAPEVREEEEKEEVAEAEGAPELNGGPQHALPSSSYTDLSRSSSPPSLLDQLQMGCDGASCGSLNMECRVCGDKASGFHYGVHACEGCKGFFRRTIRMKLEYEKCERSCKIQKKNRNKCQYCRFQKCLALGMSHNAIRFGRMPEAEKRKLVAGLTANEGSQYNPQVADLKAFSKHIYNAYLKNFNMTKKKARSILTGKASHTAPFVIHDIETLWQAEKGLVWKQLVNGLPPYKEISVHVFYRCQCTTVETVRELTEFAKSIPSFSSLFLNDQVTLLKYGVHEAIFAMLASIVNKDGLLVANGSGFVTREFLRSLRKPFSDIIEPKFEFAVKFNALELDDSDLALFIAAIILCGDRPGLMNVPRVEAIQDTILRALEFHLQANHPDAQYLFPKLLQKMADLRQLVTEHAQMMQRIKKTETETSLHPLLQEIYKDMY
# In short: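 Read-out is induced reporter mRNA, quantified by RT-PCR with fluorescent labelling and capillary electrophoresis after 24 h dosing. Cells are HepG2 transiently carrying multiple GAL4-UAS reporter units driven by exogenous NR-GAL4 chimeras; DMSO serves as baseline.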
# [10] = target: human Retinoic Acid Receptor beta (RARb), RARB (gene 5915) (UniProt P10826); experiment: ATG_RARb_TRANS: Attagene TRANS-FACTORIAL HepG2 Assay for human Retinoic Acid Receptor beta (AID 2283004; active means hit-call score of the fitted dose curve at least 0.9, where 1 is the maximum)
# human Retinoic Acid Receptor beta (RARb), RARB (gene 5915), sequence (P10826 whole entry, looked up, the tested form may be a part): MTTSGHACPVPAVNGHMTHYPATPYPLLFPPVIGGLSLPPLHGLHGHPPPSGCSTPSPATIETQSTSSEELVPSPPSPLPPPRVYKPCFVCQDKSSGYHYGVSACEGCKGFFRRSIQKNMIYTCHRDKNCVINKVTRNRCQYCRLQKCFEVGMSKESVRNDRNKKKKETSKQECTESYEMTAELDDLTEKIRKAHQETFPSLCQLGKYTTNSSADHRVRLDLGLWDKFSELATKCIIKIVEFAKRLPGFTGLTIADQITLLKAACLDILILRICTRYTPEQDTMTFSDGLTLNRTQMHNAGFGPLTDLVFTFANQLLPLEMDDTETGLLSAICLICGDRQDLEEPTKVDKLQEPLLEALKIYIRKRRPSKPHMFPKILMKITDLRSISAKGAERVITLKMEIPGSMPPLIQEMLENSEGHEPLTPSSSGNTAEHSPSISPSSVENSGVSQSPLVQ
# In short: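 Fluorescent capillary-electrophoresis detection of GAL4-UAS reporter mRNA defines the endpoint, with induction over DMSO-treated wells scored as activity. Transiently transfected human hepatoma HepG2 cells expressing exogenous NR–Gal4 proteins are exposed to test chemicals for 24 h.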
# [11] = target: Peroxisome proliferator-activated receptor gamma (Homo sapiens) (UniProt P37231); experiment: ATG_PPARg_TRANS: Attagene TRANS-FACTORIAL HepG2 Assay for human Peroxisome Proliferator-activated Receptor-gamma (PPARg) (AID 2283007; active means hit-call score of the fitted dose curve at least 0.9, where 1 is the maximum)
# Peroxisome proliferator-activated receptor gamma (Homo sapiens), sequence (P37231 whole entry, looked up): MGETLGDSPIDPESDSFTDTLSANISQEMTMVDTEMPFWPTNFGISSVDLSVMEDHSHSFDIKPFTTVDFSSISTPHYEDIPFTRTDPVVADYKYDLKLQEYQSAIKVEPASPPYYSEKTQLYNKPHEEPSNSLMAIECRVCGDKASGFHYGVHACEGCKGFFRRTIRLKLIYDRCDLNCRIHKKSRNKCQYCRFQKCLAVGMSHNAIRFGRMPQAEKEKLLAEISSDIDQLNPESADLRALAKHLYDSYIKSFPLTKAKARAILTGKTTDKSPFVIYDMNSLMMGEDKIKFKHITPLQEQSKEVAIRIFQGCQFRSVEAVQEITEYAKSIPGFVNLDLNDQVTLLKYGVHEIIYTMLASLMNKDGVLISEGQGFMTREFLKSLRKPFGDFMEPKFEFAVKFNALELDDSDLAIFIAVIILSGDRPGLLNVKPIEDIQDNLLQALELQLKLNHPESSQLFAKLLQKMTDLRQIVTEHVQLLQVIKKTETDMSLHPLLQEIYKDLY
# In short: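 Human hepatoma HepG2, transient MRTU transfection, 24 h treatment. mRNA reporter signal by RT-PCR plus capillary electrophoresis, fluorescence detection; fitted for increase over DMSO negative control.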
# [12] = target: human Retinoic Acid Receptor gamma (RARg), RARG (gene 5916) (UniProt P13631); experiment: ATG_RARg_TRANS: Attagene TRANS-FACTORIAL HepG2 Assay for human Retinoic Acid Receptor gamma (RARg) (AID 2283009; active means hit-call score of the fitted dose curve at least 0.9, where 1 is the maximum)
# human Retinoic Acid Receptor gamma (RARg), RARG (gene 5916), sequence (P13631 whole entry, looked up, the tested form may be a part): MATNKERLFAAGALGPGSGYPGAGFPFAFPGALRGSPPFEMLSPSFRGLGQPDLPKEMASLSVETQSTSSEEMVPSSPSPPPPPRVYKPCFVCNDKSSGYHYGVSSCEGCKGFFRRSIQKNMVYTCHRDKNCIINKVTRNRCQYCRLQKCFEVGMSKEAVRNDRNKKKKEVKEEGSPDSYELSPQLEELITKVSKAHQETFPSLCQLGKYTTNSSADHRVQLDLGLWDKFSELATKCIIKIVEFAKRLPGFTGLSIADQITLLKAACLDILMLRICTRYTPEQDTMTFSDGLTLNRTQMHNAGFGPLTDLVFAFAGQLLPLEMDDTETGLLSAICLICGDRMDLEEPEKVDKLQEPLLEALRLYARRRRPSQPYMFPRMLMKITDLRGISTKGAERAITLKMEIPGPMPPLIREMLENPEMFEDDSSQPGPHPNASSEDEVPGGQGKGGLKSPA
# In short: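 HepG2 cells transiently transfected with multiplexed reporter units expressing chimeric RARg-GAL4 and GAL4-UAS-driven reporters; 24 h compound exposure. Reporter mRNA quantified by RT-PCR with fluorescent labelling and capillary electrophoresis; gain-of-signal fitted relative to DMSO baseline.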
# [13] = target: Nuclear receptor subfamily 1 group I member 2 (Homo sapiens) (UniProt O75469); experiment: ATG_PXR_TRANS: Attagene TRANS-FACTORIAL HepG2 Assay for human Pregnane X Receptor (PXR) (AID 2283008; active means hit-call score of the fitted dose curve at least 0.9, where 1 is the maximum)
# Nuclear receptor subfamily 1 group I member 2 (Homo sapiens), sequence (O75469 whole entry, looked up, the tested form may be a part): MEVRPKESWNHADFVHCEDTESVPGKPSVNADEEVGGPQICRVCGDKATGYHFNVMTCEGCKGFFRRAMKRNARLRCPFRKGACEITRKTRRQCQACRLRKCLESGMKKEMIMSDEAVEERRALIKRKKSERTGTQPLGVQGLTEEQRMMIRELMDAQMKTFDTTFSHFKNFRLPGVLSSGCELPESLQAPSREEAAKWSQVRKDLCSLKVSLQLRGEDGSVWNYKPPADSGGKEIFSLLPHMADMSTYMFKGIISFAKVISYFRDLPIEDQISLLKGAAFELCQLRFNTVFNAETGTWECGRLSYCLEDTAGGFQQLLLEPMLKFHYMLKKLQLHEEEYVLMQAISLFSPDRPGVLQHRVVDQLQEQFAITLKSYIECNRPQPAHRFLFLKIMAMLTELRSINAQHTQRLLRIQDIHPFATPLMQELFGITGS
# In short: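 Read-out is fluorescence of labelled reporter cDNA fragments separated by capillary electrophoresis after RT-PCR and HpaI digestion. Source: HepG2 cells carrying PXR-GAL4/UAS reporter constructs, treated 24 h; activity fitted upward relative to DMSO.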
# [14] = target: Retinoic acid receptor alpha (Homo sapiens) (UniProt P10276); experiment: ATG_RARa_TRANS: Attagene TRANS-FACTORIAL HepG2 Assay for human Retinoic Acid Receptor alpha (RARa) (AID 2283005; active means hit-call score of the fitted dose curve at least 0.9, where 1 is the maximum;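 on AC50: potency for increased reporter signal meaning RARa activation over DMSO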)
# Retinoic acid receptor alpha (Homo sapiens), sequence (P10276 whole entry, looked up, the tested form may be a part): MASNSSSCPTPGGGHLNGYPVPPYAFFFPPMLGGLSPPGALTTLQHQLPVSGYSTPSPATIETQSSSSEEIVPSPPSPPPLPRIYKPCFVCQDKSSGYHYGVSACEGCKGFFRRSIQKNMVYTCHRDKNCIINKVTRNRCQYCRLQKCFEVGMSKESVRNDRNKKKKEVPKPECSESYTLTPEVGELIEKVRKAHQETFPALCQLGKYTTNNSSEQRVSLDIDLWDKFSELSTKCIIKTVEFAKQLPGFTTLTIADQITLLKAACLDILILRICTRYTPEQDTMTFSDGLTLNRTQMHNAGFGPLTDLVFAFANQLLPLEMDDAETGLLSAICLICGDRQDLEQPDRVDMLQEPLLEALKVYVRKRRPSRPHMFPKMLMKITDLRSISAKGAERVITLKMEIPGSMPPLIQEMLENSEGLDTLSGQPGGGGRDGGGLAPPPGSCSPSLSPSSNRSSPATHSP
# In short: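 Reporter transcripts, measured by RT-PCR with fluorescent labeling and capillary electrophoresis after 24 h dosing, reflect activity of an exogenous human RARa–GAL4 fusion in transiently transfected HepG2. Fitted for increase relative to DMSO.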
structure (smiles),measurement,setting,value
CCCCOC(=O)C(C)O (stereo not given),outcome,[1],inactive
same,outcome,[2],inactive
same,outcome,[3],inactive
same,outcome,[4],inactive
same,outcome,[5],inactive
same,outcome,[6],inactive
same,outcome,[7],inactive
same,outcome,[8],inactive
same,outcome,[9],inactive
same,outcome,[10],inactive
same,outcome,[11],inactive
same,outcome,[12],inactive
CCOC(=O)CCC(C)=O,outcome,[1],inactive
same,outcome,[2],inactive
same,outcome,[3],inactive
same,outcome,[4],inactive
same,outcome,[5],inactive
same,outcome,[6],inactive
same,outcome,[7],inactive
same,outcome,[8],inactive
same,outcome,[9],inactive
same,outcome,[13],inactive
CCCCCCCCn1sc(Cl)c(Cl)c1=O,outcome,[1],inactive
same,outcome,[2],inactive
same,outcome,[3],inactive
same,outcome,[4],inactive
same,AC50,[5],6.58 µM (active)
same,outcome,[6],inactive
same,AC50,[7],11.1 µM (active)
same,outcome,[8],inactive
same,outcome,[9],inactive
same,AC50,[11],11.1 µM (active)
same,outcome,[13],inactive
Cc1cc(=O)[nH]c(C(C)C)n1,outcome,[1],inactive
same,outcome,[2],inactive
same,outcome,[3],inactive
same,outcome,[4],inactive
same,outcome,[5],inactive
same,outcome,[6],inactive
same,outcome,[7],inactive
same,outcome,[8],inactive
same,outcome,[9],inactive
same,outcome,[13],inactive
CCc1cc(Cc2cc(CC)c(N)c(CC)c2)cc(CC)c1N,outcome,[1],inactive
same,AC50,[2],53.4 µM (active)
same,AC50,[3],57.3 µM (active)
same,outcome,[4],inactive
same,AC50,[5],1.62 µM (active)
same,AC50,[6],41.9 µM (active)
same,AC50,[7],27.2 µM (active)
same,outcome,[9],inactive
same,AC50,[13],1.08 µM (active)
same,outcome,[12],inactive
Nc1cccnc1N,outcome,[1],inactive
same,outcome,[2],inactive
same,outcome,[3],inactive
same,outcome,[4],inactive
same,AC50,[5],17.9 µM (active)
same,outcome,[6],inactive
same,outcome,[7],inactive
same,outcome,[8],inactive
same,outcome,[9],inactive
same,outcome,[10],inactive
same,AC50,[14],70.8 µM (active)
same,outcome,[11],inactive
CCc1ccc(C)nc1,outcome,[1],inactive
same,outcome,[2],inactive
same,outcome,[3],inactive
same,outcome,[4],inactive
same,outcome,[5],inactive
same,outcome,[6],inactive
same,outcome,[7],inactive
same,outcome,[14],inactive
same,outcome,[11],inactive
CCCCCCCC/C=C\CCCCCCCC(=O)N(C)CC(=O)O,outcome,[1],inactive
same,outcome,[2],inactive
same,outcome,[3],inactive
same,outcome,[4],inactive
same,outcome,[5],inactive
same,outcome,[6],inactive
same,outcome,[7],inactive
same,AC50,[8],2.02 µM (active)
same,outcome,[9],inactive
same,outcome,[10],inactive
same,outcome,[14],inactive
same,outcome,[13],inactive
O=C1C=CC(=O)N1c1ccccc1,outcome,[1],inactive
same,outcome,[2],inactive
same,outcome,[3],inactive
same,outcome,[4],inactive
same,AC50,[5],53.8 µM (active)
same,outcome,[6],inactive
same,outcome,[7],inactive
same,outcome,[8],inactive
same,outcome,[9],inactive
same,outcome,[10],inactive
same,outcome,[14],inactive
CCOCOCC,outcome,[1],inactive
same,outcome,[2],inactive
same,outcome,[3],inactive
same,outcome,[4],inactive
same,outcome,[5],inactive
same,outcome,[6],inactive
same,outcome,[7],inactive
same,outcome,[9],inactive
same,outcome,[10],inactive
same,outcome,[14],inactive
Oc1ccc2c(c1)CCC2,outcome,[1],inactive
same,outcome,[2],inactive
same,outcome,[3],inactive
same,outcome,[4],inactive
same,outcome,[5],inactive
same,outcome,[6],inactive
same,outcome,[7],inactive
same,outcome,[8],inactive
same,outcome,[9],inactive
same,outcome,[10],inactive
same,outcome,[14],inactive
same,outcome,[11],inactive
same,outcome,[13],inactive
